# This is part of a sample that, as a whole, favours compounds with a hit. Of some 83,000 tested, about 20% had one in any assay.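 Note: values are percent growth. 100 is the growth of untreated cells, values between 100 and 0 indicate rising inhibition; between -100 and 0 indicates cell death.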 Unmarked numbers belong to inactive results. The source made the active and inactive calls. Rule for the calls: active = growth percent below 10; inactive = the rest.
# How the values were obtained:
# Experiment in all cases: NCI-60 one-dose screen, 48 h (100 = growth as untreated, 0 = no growth, -100 = all killed)
# Details in all cases: 10 µM unless noted
# NCI-H23 lung = test system: NCI-H23 lung
# NCI-H226 lung = test system: NCI-H226 lung
# NCI-H322M lung = test system: NCI-H322M lung
# HOP-62 NSCLC = test system: HOP-62 NSCLC
# NCI-H460 lung = test system: NCI-H460 lung
# HOP-92 NSCLC = test system: HOP-92 NSCLC
# NCI-H522 lung = test system: NCI-H522 lung
# A549/ATCC NSCLC = test system: A549/ATCC NSCLC
# 786-0 renal = test system: 786-0 renal
# COLO 205 colon = test system: COLO 205 colon
SMILES,growth (NCI-H23 lung),growth (NCI-H226 lung),growth (NCI-H322M lung),growth (HOP-62 NSCLC),growth (NCI-H460 lung),growth (HOP-92 NSCLC),growth (NCI-H522 lung),growth (A549/ATCC NSCLC),growth (786-0 renal),growth (COLO 205 colon)
COc1cc(/C=C2\C(=O)Nc3ccc(N(C)C)cc32)cc(OC)c1OC,26.8%,25.8%,37.6%,45.5%,6.86% (active),33.2%,23.8%,-3.78% (active),28.4%,28%
O=C(Nc1ccc2ncnc(Nc3ccc(F)c(Cl)c3)c2c1)c1cccs1,81.6%,58.1%,19.3%,72.7%,39.6%,38%,31.4%,43.3%,14.8%,106%
CC(=O)c1ccc(Nc2nc(Cl)nc(Oc3c(Cl)cccc3Cl)n2)cc1,92.3%,74.9%,104%,101%,79.9%,81.2%,64.4%,83.8%,100%,99.7%
CC(C)(C)NC(=O)C(OC(=O)C1CCc2cc(F)ccc2O1)c1ccccc1Cl (stereo not given),93.5%,95.6%,95.6%,94.4%,104%,89%,82.4%,98.6%,100%,130%
CN(C)c1ccc(/C=N/Nc2nnc3n2N=C(c2ccc(Cl)cc2)CS3)cc1,102%,85%,102%,104%,93.4%,94.5%,87.5%,81.3%,88.1%,105%
Cn1nc(C(F)(F)F)cc1-c1c[nH]c(OCc2ccc(Cl)cc2)c(-c2ccc(Cl)c(C(F)(F)F)c2)c1=O,3.29% (active),-17.3% (active),8.32% (active),-25% (active),2.53% (active),-22.6% (active),-1.66% (active),13.4%,3.83% (active),-31% (active)
FC1(F)CCN(Cc2c[nH]c3cc(Cl)ccc23)C[C@H]1CCc1ccccc1,67.7%,43.5%,84.3%,46.1%,42.8%,37.3%,67.6%,43%,66.9%,69.5%
CCOC(=O)C(=CNc1ccccc1Cl)C(=O)OCC,103%,122%,110%,94.5%,103%,97.2%,72%,85.6%,87.7%,129%
CNCc1cccc2c1OCCOCCOCCC(C)S(=O)(=O)c1ccc(cc1)-c1cnc(N)c(n1)C(=O)N2 (stereo not given),77.9%,31.6%,67%,37.7%,11.2%,80.3%,34.4%,33%,10.6%,33.7%
COc1ccc([C@@H]2[C@@H](Cl)C(=O)N2c2cc(OC)c(OC)c(OC)c2)cc1C,25.3%,53.9%,35.3%,23.3%,9.34% (active),76%,10.2%,23.6%,7.98% (active),-57% (active)
COc1ccc(C2CC(c3ccc(Nc4ccnc5cc(Cl)ccc45)cc3)=NN2c2ccccc2)cc1 (stereo not given),97.7%,102%,100%,106%,85.6%,68.5%,90.6%,85.8%,100%,86.5%
Cc1cc(C)c2c(n1)sc1c(Nc3ccc(OCc4ccccc4)cc3)ncnc12,101%,96.2%,92.8%,101%,98.8%,88.2%,90.1%,101%,97.8%,111%
CCOc1cccc(/C=N/NC(=O)c2ccc(Nc3ccnc(C(F)(F)F)c3)cc2)c1O,28.2%,-16.7% (active),22.3%,-9.17% (active),-3.48% (active),18.2%,2.45% (active),17.8%,3.12% (active),-9.24% (active)
Cn1nc(C(F)(F)F)cc1-c1cc(Cl)c(OCc2ccc(Cl)cc2)c(-c2ccc(Cl)c(C(F)(F)F)c2)c1O,4.69% (active),-13.3% (active),9.05% (active),-28.6% (active),0.354% (active),-25.8% (active),1.3% (active),13.2%,-4.08% (active),-78.6% (active)
CCN(CC)CCCCCCCNc1cc(OC)cc2c(C)ccnc12,87.6%,86.6%,94.8%,93.3%,85.2%,57.5%,71.4%,94.7%,80.8%,72.9%
Oc1c(-c2cc(C(F)(F)F)[nH]n2)cc(Cl)c(OCc2ccc(Cl)cc2)c1-c1ccc(Cl)c(C(F)(F)F)c1,6% (active),-13.2% (active),8.73% (active),-20.9% (active),7.68% (active),-12.1% (active),-2.6% (active),11.6%,-21.4% (active),-38.8% (active)
Nc1ccc(N(O)/C=C2\C=CC=CC2=O)cc1N,82.7%,103%,110%,95.7%,119%,91.3%,72.7%,94.4%,92.3%,114%
COc1cccc(CC(C)=C(c2ccc(OCCCN(C)C)cc2)c2ccc(OCCCN(C)C)cc2)c1,-66.9% (active),-18.9% (active),-95% (active),-81% (active),-90.2% (active),-53% (active),-77.3% (active),-81.5% (active),-85.6% (active),-74.1% (active)
COc1ccc(C2=Nn3c(nnc3-c3ccc(Cl)cc3N)SC2)cc1,105%,102%,109%,103%,104%,94.1%,85.6%,103%,107%,108%
CC(=O)N(C)c1ccc(Nc2cc(C)[nH]c3ccc4ncnc4c23)cc1,50.4%,54.8%,77%,54.3%,22.4%,-2.3% (active),22.1%,67.2%,55.8%,53.3%
COC(=O)c1ccc(NC(N)=NCCC(C)(C)c2ccc(C(F)(F)F)cc2)nc1,17.5%,37.4%,74.5%,63.7%,31.6%,39%,39%,54.2%,56.9%,-71.2% (active)
